# Measurements published in PubChem BioAssay (EPA / NIEHS).
# “And” between values parts separate entries of the source, which are not always exact repeats. Identical values can stand only once. Results filed as inconclusive are left out. Where a structure was tested more than once in an assay, its records may differ in their call. The source made the active and inactive calls. The calls were made as follows, unless noted: active = hit-call score of the fitted dose curve at least 0.9, where 1 is the maximum; inconclusive = response in the unintended direction; inactive = score below 0.9.
# Key:
# [1] = read-out: Intercellular Adhesion Molecule 1 (ICAM1), ICAM1 (gene 3383); assay: BSK_3C_ICAM1: BioMAP Diversity Plus: 3C Assay for Intercellular Adhesion Molecule 1 (ICAM1) Biomarker Activity (AID 2283003; active = hit-call score of the fitted dose curve at least 0.9, where 1 is the maximum; inactive = score below 0.9); conditions: primary human endothelial cells (HUVEC); actives raise or lower the signal
# Method in brief: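 Chemicals are dosed onto primary human umbilical vein endothelium (3C system). After 24 h, ICAM-1 is measured by ELISA, and responses are fitted bidirectionally relative to DMSO.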
# [2] = biological target: human Retinoic Acid Receptor beta (RARb), RARB (gene 5915) (UniProt P10826); assay: ATG_RARb_TRANS: Attagene TRANS-FACTORIAL HepG2 Assay for human Retinoic Acid Receptor beta (AID 2283004)
# Sequence of human Retinoic Acid Receptor beta (RARb), RARB (gene 5915) (P10826 whole entry, looked up, the tested form may be a part): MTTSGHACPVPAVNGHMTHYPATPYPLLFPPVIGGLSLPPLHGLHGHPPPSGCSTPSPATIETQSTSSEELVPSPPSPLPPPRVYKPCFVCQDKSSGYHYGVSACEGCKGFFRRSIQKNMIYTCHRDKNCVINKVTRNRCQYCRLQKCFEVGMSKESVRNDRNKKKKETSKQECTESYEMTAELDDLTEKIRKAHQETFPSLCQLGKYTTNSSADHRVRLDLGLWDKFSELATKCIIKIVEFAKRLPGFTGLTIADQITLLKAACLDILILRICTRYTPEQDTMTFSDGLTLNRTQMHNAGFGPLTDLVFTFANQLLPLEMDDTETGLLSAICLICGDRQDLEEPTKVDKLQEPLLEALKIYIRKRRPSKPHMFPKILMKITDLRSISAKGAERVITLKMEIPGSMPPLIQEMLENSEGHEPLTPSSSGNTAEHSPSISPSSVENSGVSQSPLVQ
# Method in brief: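 Fluorescent capillary-electrophoresis detection of GAL4-UAS reporter mRNA defines the endpoint, with induction over DMSO-treated wells scored as activity. Transiently transfected human hepatoma HepG2 cells expressing exogenous NR–Gal4 proteins are exposed to test chemicals for 24 h.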
# [3] = biological target: human RAR-related Orphan Receptor beta (RORb), RORB (gene 6096) (UniProt Q92753); assay: ATG_RORb_TRANS: Attagene TRANS-FACTORIAL HepG2 Assay for human RAR-related Orphan Receptor beta (RORb) (AID 2283010)
# Sequence of human RAR-related Orphan Receptor beta (RORb), RORB (gene 6096) (Q92753 whole entry, looked up, the tested form may be a part): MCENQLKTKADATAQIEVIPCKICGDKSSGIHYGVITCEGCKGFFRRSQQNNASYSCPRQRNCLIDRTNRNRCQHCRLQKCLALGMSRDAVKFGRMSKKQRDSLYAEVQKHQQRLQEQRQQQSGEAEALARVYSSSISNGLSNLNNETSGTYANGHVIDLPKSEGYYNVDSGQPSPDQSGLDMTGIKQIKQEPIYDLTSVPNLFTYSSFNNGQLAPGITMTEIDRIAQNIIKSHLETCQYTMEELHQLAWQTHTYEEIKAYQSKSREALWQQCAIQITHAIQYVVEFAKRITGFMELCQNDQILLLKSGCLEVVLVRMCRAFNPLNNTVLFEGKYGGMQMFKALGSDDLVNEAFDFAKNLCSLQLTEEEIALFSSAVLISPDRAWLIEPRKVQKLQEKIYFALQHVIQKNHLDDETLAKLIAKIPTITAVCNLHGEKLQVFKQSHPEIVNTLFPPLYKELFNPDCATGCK
# Method in brief: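 Transfect HepG2 with multiple GAL4-UAS reporter transcription units; dose chemicals for 24 h; isolate RNA, reverse-transcribe and PCR-amplify reporter sequences; label, digest and resolve fragments by capillary electrophoresis; fit increases relative to DMSO.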
# [4] = biological target: human Retinoid X Receptor beta (RXRb), RXRB (gene 6257) (UniProt P28702); assay: ATG_RXRb_TRANS: Attagene TRANS-FACTORIAL HepG2 Assay for human Retinoid X Receptor beta (RXRb) (AID 2283013)
# Sequence of human Retinoid X Receptor beta (RXRb), RXRB (gene 6257) (P28702 whole entry, looked up, the tested form may be a part): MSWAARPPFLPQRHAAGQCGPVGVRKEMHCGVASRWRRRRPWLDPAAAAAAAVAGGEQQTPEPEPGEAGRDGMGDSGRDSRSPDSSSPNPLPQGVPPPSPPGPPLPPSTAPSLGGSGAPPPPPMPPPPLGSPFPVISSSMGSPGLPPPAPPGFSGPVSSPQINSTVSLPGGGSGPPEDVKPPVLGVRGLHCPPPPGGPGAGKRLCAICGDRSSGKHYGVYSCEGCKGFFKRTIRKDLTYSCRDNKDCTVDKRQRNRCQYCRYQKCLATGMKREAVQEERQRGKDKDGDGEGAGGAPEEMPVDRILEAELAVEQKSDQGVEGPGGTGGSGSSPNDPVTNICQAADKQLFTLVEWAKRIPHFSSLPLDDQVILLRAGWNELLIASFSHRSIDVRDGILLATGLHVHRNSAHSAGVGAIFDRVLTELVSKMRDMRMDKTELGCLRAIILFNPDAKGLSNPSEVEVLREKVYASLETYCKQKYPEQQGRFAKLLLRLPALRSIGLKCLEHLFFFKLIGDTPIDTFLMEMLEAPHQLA
# Method in brief: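 Chimeric receptor-Gal4 activity was assessed in transiently transfected human HepG2 cells after 24 h exposure. Transcripts from GAL4-UAS reporters were quantified by fluorescent RT-PCR and capillary electrophoresis, with DMSO as negative control and baseline.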
# [5] = read-out: E-selectin (Homo sapiens) (UniProt P16581); assay: BSK_3C_Eselectin: BioMAP Diversity Plus: 3C Assay for Eselectin Biomarker Activity (AID 2283015; active = hit-call score of the fitted dose curve at least 0.9, where 1 is the maximum; inactive = score below 0.9;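 as to outcome: cell surface E-selectin protein quantified by ELISA 24 h after dosing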); conditions: primary human endothelial cells (HUVEC); actives raise or lower the signal
# Method in brief: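 Endpoint derived by bidirectional fitting against DMSO vehicle; signal is ELISA-detected E-selectin from primary HUVEC at 24 h post-dosing, with parallel SRB staining (0.1% SRB, 560 nm) flagging cytotoxicity.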
# [6] = read-out: Interleukin-1 alpha (IL1a), IL1A (gene 3552); assay: BSK_BE3C_IL1a: BioMAP Diversity Plus: BE3C Assay for Interleukin-1 alpha (IL1a) Biomarker Activity (AID 2283016; active = hit-call score of the fitted dose curve at least 0.9, where 1 is the maximum; inactive = score below 0.9); conditions: primary human bronchial epithelial cells; actives raise or lower the signal
# Method in brief: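 Signal from IL-1a ELISA, taken 24 h after chemical dosing of human bronchial epithelial cells, is compared with DMSO as baseline using bidirectional curve fitting.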
# [7] = read-out: Monocyte Chemoattractant Protein-1 (MCP1), CCL2 (gene 6347); assay: BSK_3C_MCP1: BioMAP Diversity Plus: 3C Assay for Monocyte Chemoattractant Protein-1 (MCP1) Biomarker Activity (AID 2283017; active = hit-call score of the fitted dose curve at least 0.9, where 1 is the maximum; inactive = score below 0.9); conditions: primary human endothelial cells (HUVEC); actives raise or lower the signal
# Method in brief: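 Using human vascular primary endothelium, researchers measured MCP-1 by ELISA 24 h after treatment, with DMSO serving as negative control for bidirectional fitting.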
# [8] = read-out: Monocyte Chemoattractant Protein-1 (MCP1), CCL2 (gene 6347); assay: BSK_4H_MCP1: BioMAP Diversity Plus: 4H Assay for Monocyte Chemoattractant Protein-1 (MCP1) Biomarker Activity (AID 2283018; active = hit-call score of the fitted dose curve at least 0.9, where 1 is the maximum; inactive = score below 0.9); conditions: primary human endothelial cells (HUVEC); actives raise or lower the signal
# Method in brief: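 Endothelial cells from umbilical vein were treated with test chemical, then after 24 h MCP-1 levels were quantified by ELISA; endpoint values came from bidirectional fitting with DMSO as baseline of activity.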
# [9] = read-out: Human Leukocyte Antigen - DR isotype (HLADR), HLA-DRA (gene 3122); assay: BSK_3C_HLADR: BioMAP Diversity Plus: 3C Assay for Human Leukocyte Antigen - DR isotype (HLADR) Biomarker Activity (AID 2283019; active = hit-call score of the fitted dose curve at least 0.9, where 1 is the maximum; inactive = score below 0.9;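 as to outcome: ELISA of cell-surface HLA-DR on HUVEC 24 h after dosing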); conditions: primary human endothelial cells (HUVEC); actives raise or lower the signal
# Method in brief: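 Compound added to primary HUVEC cultures, 24 h incubation, then HLA-DR determined by ELISA; endpoint derived by bidirectional fitting relative to DMSO negative control.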
# [10] = read-out: Interleukin-8 (IL8), CXCL8 (gene 3576); assay: BSK_3C_IL8: BioMAP Diversity Plus: 3C Assay for Interleukin-8 (IL8) Biomarker Activity (AID 2283020; active = hit-call score of the fitted dose curve at least 0.9, where 1 is the maximum; inactive = score below 0.9); conditions: primary human endothelial cells (HUVEC); actives raise or lower the signal
# Method in brief: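 Endothelial primary cells of human umbilical vein origin are dosed with chemical; after 24 h the IL-8 biomarker is measured by ELISA, and concentration–response is fitted in both directions versus DMSO.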
# [11] = read-out: Monokine induced gamma interferon (MIG), CXCL9 (gene 4283); assay: BSK_3C_MIG: BioMAP Diversity Plus: 3C Assay for Monokine induced gamma interferon (MIG) Biomarker Activity (AID 2283021; active = hit-call score of the fitted dose curve at least 0.9, where 1 is the maximum; inactive = score below 0.9;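 as to AC50: MIG protein level measured by immunoassay in the treated endothelial cultures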); conditions: primary human endothelial cells (HUVEC); actives raise or lower the signal
# Method in brief: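 Endothelial primary cells (human umbilical vein) are dosed with test chemical in the 3C system. MIG levels are measured by ELISA at 24 h and fitted in both directions relative to DMSO.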
# [12] = biological target: human Vitamin D Receptor (VDR), VDR (gene 7421) (UniProt P11473); assay: ATG_VDR_TRANS: Attagene TRANS-FACTORIAL HepG2 Assay for human Vitamin D Receptor (VDR) (AID 2283022)
# Sequence of human Vitamin D Receptor (VDR), VDR (gene 7421) (P11473 whole entry, looked up): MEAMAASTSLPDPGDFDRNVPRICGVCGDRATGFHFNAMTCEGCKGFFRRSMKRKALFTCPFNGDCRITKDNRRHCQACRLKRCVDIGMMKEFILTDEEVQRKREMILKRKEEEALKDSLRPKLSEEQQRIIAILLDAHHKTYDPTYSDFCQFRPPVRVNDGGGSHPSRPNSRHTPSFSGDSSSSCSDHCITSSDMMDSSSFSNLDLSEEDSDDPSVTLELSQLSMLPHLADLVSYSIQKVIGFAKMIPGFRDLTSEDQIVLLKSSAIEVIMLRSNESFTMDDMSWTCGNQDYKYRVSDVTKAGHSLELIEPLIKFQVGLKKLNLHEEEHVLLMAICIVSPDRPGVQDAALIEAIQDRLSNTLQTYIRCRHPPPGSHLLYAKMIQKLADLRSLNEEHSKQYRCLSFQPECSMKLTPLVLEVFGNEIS
# Method in brief: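 Multiplexed TRANS reporter in HepG2; 24 h treatment; reporter mRNA by RT-PCR plus capillary electrophoresis; upregulation scored relative to DMSO.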
# [13] = biological target: human Peroxisome Proliferator-activated Receptor delta (PPARd), PPARD (gene 5467) (UniProt Q03181); assay: ATG_PPARd_TRANS: Attagene TRANS-FACTORIAL HepG2 Assay for human Peroxisome Proliferator-activated Receptor delta (PPARd) (AID 2283002)
# Sequence of human Peroxisome Proliferator-activated Receptor delta (PPARd), PPARD (gene 5467) (Q03181 whole entry, looked up): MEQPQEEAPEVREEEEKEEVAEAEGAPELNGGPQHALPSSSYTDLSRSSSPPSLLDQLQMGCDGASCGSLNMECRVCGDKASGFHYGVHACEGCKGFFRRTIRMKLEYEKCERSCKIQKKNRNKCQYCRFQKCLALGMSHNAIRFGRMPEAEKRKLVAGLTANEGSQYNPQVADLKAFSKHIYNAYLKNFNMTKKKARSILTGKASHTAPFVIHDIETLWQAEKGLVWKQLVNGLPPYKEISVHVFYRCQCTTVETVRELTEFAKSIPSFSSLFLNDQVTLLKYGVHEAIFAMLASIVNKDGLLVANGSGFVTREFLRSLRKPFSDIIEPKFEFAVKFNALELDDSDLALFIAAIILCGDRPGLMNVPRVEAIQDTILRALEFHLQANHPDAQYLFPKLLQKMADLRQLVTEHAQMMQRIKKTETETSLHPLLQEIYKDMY
# Method in brief: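 Cell-based TRANS reporter: HepG2, transient MRTU transfection, 24 h exposure. Readout = reporter mRNA (RT-PCR/CE, 6-FAM). Gain-of-signal fit vs DMSO control.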
# [14] = biological target: Peroxisome proliferator-activated receptor gamma (Homo sapiens) (UniProt P37231); assay: ATG_PPARg_TRANS: Attagene TRANS-FACTORIAL HepG2 Assay for human Peroxisome Proliferator-activated Receptor-gamma (PPARg) (AID 2283007)
# Sequence of Peroxisome proliferator-activated receptor gamma (Homo sapiens) (P37231 whole entry, looked up, the tested form may be a part): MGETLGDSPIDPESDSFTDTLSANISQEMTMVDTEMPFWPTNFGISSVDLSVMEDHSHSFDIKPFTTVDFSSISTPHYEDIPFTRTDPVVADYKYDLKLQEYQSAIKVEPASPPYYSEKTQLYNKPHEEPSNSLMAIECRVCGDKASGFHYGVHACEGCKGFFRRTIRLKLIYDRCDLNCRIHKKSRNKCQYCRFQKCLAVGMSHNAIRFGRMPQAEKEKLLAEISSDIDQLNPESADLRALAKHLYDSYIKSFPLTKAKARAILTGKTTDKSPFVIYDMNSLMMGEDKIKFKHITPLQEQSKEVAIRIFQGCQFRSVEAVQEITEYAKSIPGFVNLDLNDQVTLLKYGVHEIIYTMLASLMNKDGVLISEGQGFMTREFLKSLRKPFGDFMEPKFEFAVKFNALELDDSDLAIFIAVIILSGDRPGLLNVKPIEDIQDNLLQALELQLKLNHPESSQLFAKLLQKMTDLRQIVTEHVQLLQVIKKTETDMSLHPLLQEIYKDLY
# Method in brief: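 After 24 h of chemical exposure, transfected HepG2 cells carrying PPARγ-Gal4 chimera reporter constructs are lysed for RNA. Reporter transcripts are measured by RT-PCR and capillary electrophoresis with fluorescent labelling, and gain of signal is fitted versus DMSO.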
# [15] = biological target: Nuclear receptor subfamily 1 group I member 2 (Homo sapiens) (UniProt O75469); assay: ATG_PXR_TRANS: Attagene TRANS-FACTORIAL HepG2 Assay for human Pregnane X Receptor (PXR) (AID 2283008)
# Sequence of Nuclear receptor subfamily 1 group I member 2 (Homo sapiens) (O75469 whole entry, looked up, the tested form may be a part): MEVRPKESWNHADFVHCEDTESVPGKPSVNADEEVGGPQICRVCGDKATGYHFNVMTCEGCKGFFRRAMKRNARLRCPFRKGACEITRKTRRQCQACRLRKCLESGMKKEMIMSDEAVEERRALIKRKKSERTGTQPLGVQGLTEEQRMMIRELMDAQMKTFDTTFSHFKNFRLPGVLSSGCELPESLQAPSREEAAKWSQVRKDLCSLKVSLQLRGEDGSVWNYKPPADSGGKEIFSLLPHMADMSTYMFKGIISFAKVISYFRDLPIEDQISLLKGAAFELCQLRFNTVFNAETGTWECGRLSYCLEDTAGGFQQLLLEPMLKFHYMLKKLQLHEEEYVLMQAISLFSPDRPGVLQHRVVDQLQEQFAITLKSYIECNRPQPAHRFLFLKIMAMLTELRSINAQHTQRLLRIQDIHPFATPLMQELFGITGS
# Method in brief: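 Multiplexed TRANS reporter panel in HepG2; this component tracks PXR-Gal4-driven reporter mRNA after 24 h dosing, measured by RT-PCR with capillary electrophoresis fluorescence, fitted against DMSO.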
# [16] = biological target: Retinoic acid receptor RXR-alpha (Homo sapiens) (UniProt P19793); assay: ATG_RXRa_TRANS: Attagene TRANS-FACTORIAL HepG2 Assay for human Retinoid X Receptor alpha (RXRa) (AID 2283012)
# Sequence of Retinoic acid receptor RXR-alpha (Homo sapiens) (P19793 whole entry, looked up, the tested form may be a part): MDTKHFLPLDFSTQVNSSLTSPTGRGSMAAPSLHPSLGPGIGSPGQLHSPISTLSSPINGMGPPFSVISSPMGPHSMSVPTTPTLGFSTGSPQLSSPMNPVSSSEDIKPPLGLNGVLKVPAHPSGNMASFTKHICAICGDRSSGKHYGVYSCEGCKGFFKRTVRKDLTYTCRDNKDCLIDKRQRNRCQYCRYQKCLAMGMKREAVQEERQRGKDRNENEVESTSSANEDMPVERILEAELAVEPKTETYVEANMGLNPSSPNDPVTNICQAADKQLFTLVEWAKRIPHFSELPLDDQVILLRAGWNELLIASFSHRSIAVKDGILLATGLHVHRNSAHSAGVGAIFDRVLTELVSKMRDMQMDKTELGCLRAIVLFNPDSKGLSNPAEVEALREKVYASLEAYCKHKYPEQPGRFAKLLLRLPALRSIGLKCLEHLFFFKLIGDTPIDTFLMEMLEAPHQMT
# Method in brief: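 Measures exogenous chimeric NR-GAL4 activity in transfected HepG2 liver cells after 24 h of dosing. Induced reporter mRNA was detected by RT-PCR with capillary electrophoresis, and gain of signal was analysed against DMSO.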
# [17] = BSK_3C_SRB: Viability Assessment in the BioMAP Diversity Plus: 3C Assay (AID 2283023; active = hit-call score of the fitted dose curve at least 0.9, where 1 is the maximum; inactive = score below 0.9;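 also: cells read 24 h after compound dosing; fitted both ways against DMSO so a hit may be signal rise or drop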); conditions: primary human endothelial cells (HUVEC)
# Method in brief: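 Overt cytotoxicity is gauged in parallel confluent HUVEC cultures by SRB total-protein staining at the time of biomarker measurement, 24 h after dosing. Gain or loss of signal is fitted versus DMSO.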
# [18] = BSK_3C_Proliferation: Cell Proliferation Assessment in the BioMAP Diversity Plus: 3C Assay (AID 2283006; active = hit-call score of the fitted dose curve at least 0.9, where 1 is the maximum; inactive = score below 0.9); conditions: primary human endothelial cells (HUVEC)
# Method in brief: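 Cells (human umbilical vein endothelial, sub-confluent) receive test chemical; after 48 h they are fixed in 10% trichloroacetic acid, stained with 0.1% SRB and read at 560 nm. Activity is referenced to DMSO, fitting increases and decreases.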
# [19] = biological target: human RAR-related Orphan Receptor gamma (RORg), RORC (gene 6097) (UniProt P51449); assay: ATG_RORg_TRANS: Attagene TRANS-FACTORIAL HepG2 Assay for human RAR-related Orphan Receptor gamma (RORg) (AID 2283011)
# Method in brief: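 Chimeric RORg-Gal4 transactivation in transfected HepG2; 24 h exposure; RT-PCR/capillary electrophoresis readout of reporter mRNA, DMSO baseline.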
# [20] = biological target: human Thyroid Receptor alpha (THRa1), THRA (gene 7067) (UniProt P10827); assay: ATG_THRa1_TRANS: Attagene TRANS-FACTORIAL HepG2 Assay for human Thyroid Receptor alpha (THRa1) (AID 2283014)
# Sequence of human Thyroid Receptor alpha (THRa1), THRA (gene 7067) (P10827 whole entry, looked up, the tested form may be a part): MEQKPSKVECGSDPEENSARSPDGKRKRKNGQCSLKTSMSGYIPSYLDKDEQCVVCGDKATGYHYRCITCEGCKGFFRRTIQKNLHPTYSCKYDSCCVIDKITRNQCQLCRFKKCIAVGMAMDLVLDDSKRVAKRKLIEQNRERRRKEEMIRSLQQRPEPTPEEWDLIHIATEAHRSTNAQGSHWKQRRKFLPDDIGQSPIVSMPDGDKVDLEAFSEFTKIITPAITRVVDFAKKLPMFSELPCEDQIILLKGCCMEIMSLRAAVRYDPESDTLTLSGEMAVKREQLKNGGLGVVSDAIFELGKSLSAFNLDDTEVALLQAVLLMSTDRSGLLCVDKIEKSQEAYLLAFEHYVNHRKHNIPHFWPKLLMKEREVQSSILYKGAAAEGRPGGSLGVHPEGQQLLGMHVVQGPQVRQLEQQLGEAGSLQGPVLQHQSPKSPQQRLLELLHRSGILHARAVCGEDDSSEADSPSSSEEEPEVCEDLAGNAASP
# Method in brief: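 Measured here is mRNA from a GAL4-UAS reporter in transfected HepG2 cells carrying a Gal4-fused receptor, 24 h post-dose. DMSO served as negative control and baseline.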
# Sequence of E-selectin (Homo sapiens) (P16581 whole entry, looked up): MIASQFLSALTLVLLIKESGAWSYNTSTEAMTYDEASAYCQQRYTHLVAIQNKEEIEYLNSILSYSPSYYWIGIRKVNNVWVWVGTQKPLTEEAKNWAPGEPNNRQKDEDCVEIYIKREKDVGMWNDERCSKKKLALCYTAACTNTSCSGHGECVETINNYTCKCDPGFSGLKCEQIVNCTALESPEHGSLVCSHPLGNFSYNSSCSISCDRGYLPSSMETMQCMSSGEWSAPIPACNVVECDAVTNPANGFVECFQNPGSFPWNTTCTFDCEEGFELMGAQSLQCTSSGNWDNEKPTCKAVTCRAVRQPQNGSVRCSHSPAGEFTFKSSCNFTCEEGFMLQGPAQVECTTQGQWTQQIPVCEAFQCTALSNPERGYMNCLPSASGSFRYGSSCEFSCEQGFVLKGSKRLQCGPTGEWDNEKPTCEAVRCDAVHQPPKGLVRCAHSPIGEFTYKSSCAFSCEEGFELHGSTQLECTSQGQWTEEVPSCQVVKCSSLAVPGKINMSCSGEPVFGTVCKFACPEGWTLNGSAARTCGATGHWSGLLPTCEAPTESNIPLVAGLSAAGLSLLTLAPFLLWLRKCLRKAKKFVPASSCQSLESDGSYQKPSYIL
compound,measurement,setting,value
CC/C(=C(/CC)c1ccc(O)cc1)c1ccc(O)cc1,AC50,[1],32.8 µM (active)
same,outcome,[2],inactive
same,outcome,[3],inactive
same,AC50,[4],6.68 µM (active) [middle of 4 runs]
same,outcome,[4],inactive
same,AC50,[5],31.5 µM (active)
same,AC50,[6],29.9 µM (active)
same,AC50,[7],31 µM (active)
same,AC50,[8],15.9 µM (active)
same,AC50,[9],27.7 µM (active)
same,AC50,[10],32.6 µM (active)
same,AC50,[11],35.8 µM (active)
same,outcome,[12],inactive
CC(C)(C)c1csc(-c2cc3cc(OCc4ccccc4CC(=O)O)ccc3o2)n1,outcome,[13],inactive
same,outcome,[1],inactive
same,AC50,[14],1.51 µM (active)
same,outcome,[15],inactive
same,outcome,[16],inactive
same,outcome,[5],inactive
same,AC50,[6],10 µM (active)
same,AC50,[7],21.6 µM (active)
same,AC50,[9],17.3 µM (active)
same,AC50,[10],18.4 µM (active)
same,AC50,[11],32 µM (active)
same,outcome,[12],inactive
same,AC50,[17],21.5 µM (active)
CCCCCCCCCC(=O)O,outcome,[1],inactive
same,outcome,[18],inactive
same,AC50,[14],29.2 µM (active) and 12.3 µM (active)
same,outcome,[15],inactive
same,outcome,[3],inactive
same,AC50,[4],30.2 µM (active) and 68.3 µM (active)
same,outcome,[5],inactive
same,outcome,[6],inactive
same,outcome,[7],inactive
same,outcome,[9],inactive
same,outcome,[10],inactive
same,outcome,[11],inactive
same,outcome,[12],inactive
CC(=O)N1CCN(c2ccc(OC[C@H]3CO[C@](Cn4ccnc4)(c4ccc(Cl)cc4Cl)O3)cc2)CC1,outcome,[1],inactive
same,outcome,[14],inactive
same,outcome,[15],inactive
same,outcome,[19],inactive
same,outcome,[5],inactive
same,outcome,[6],inactive
same,AC50,[7],31.9 µM (active)
same,AC50,[9],25.2 µM (active)
same,AC50,[10],31.3 µM (active)
same,AC50,[11],34.5 µM (active)
same,outcome,[12],inactive
CCCC(=O)OCCC(C)C,outcome,[1],inactive
same,outcome,[2],inactive
same,outcome,[19],inactive
same,outcome,[20],inactive
same,outcome,[5],inactive
same,outcome,[6],inactive
same,outcome,[7],inactive
same,outcome,[9],inactive
same,outcome,[10],inactive
same,outcome,[11],inactive
same,outcome,[12],inactive
Cc1ncc(CO)c(CO)c1O,outcome,[13],inactive
same,outcome,[1],inactive
same,outcome,[14],inactive
same,outcome,[15],inactive
same,outcome,[19],inactive
same,outcome,[4],inactive
same,outcome,[5],inactive
same,outcome,[6],inactive
same,outcome,[7],inactive
same,outcome,[8],inactive
same,outcome,[9],inactive
same,outcome,[10],inactive
same,outcome,[11],inactive
same,outcome,[12],inactive
same,outcome,[17],inactive
CC(O)CC(C)(C)O (stereo not given),outcome,[1],inactive
same,outcome,[2],inactive
same,outcome,[18],inactive
same,outcome,[14],inactive
same,outcome,[15],inactive
same,outcome,[3],inactive
same,outcome,[19],inactive
same,outcome,[4],inactive
same,outcome,[20],inactive
same,outcome,[5],inactive
same,outcome,[6],inactive
same,outcome,[7],inactive
same,outcome,[8],inactive
same,outcome,[9],inactive
same,outcome,[10],inactive
same,outcome,[11],inactive
same,outcome,[12],inactive
CCCCCCCCCCCC[N+](C)(C)C,outcome,[13],inactive
same,AC50,[1],31.8 µM (active)
same,outcome,[14],inactive
same,outcome,[15],inactive
same,outcome,[4],inactive
same,outcome,[20],inactive
same,AC50,[5],1.98 µM (active)
same,AC50,[6],31.9 µM (active)
same,AC50,[7],20 µM (active)
same,AC50,[8],16.3 µM (active)
same,AC50,[9],15.2 µM (active)
same,AC50,[10],12.7 µM (active)
same,AC50,[11],29.4 µM (active)
same,outcome,[12],inactive
c1ccc2ccccc2c1,outcome,[1],inactive
same,outcome,[2],inactive
same,outcome,[15],inactive
same,outcome,[3],inactive
same,outcome,[19],inactive
same,outcome,[16],inactive
same,AC50,[4],38.9 µM (active)
same,outcome,[4],inactive
same,outcome,[20],inactive
same,outcome,[5],inactive
same,outcome,[6],inactive
same,outcome,[7],inactive
same,outcome,[9],inactive
same,outcome,[10],inactive
same,outcome,[11],inactive
same,outcome,[12],inactive
same,outcome,[17],inactive
